Screening data (PubChem BioAssay)
aSyn 5UTR act = Activators working through SNCA 5'UTR binding (MLPCN); alpha-synuclein 5'UTR reporter, activators screen; activity score, % (tested at 7.5 µM), hits read low; 7.1% of 300,000 active; AID 1814; in the data active = activity score below about -60%
Active calls of the source: *. These entries were drawn from the full list.

SMILES	aSyn 5UTR act
Cc1ccccc1C(=O)NCCSc1ccccc1	-111*
OC(c1cc(-c2ccc(Cl)cc2)nc2ccccc12)C1CCCCN1 (stereo not drawn)	96
CCC(C)NC(=O)Nc1ccc(Br)cc1 (stereo not drawn)	-73*
CCOC(=O)C1CCN(C(=O)c2cc3c(ccc4ccccc43)o2)CC1	-115*
Cc1cc(C)n(CCC(=O)N/N=C/c2c(O)ccc3ccccc23)n1	73
Cc1ccc(NC(=O)Nc2cnccn2)cc1	-118*
Cc1cc(C)[n+]2n1C(=O)C(c1ccccc1)=C2[O-]	-93*
COc1ccc(-c2csc(Nc3ccc(C)cn3)n2)cc1OC	-120*
O=C(Nc1ccc(Cl)cc1Cl)c1ccc2ncsc2c1	-177*
CC(C)(C)c1ccc(OCC(=O)O/N=C(\N)c2ccncc2)cc1	-77*
CCC(=O)Oc1ccc(C(=O)Nc2ccc3c(c2)OCO3)cc1	-72*
N#CC1=C(N)OC2=C(CCc3ccccc32)C1c1ccccc1 (stereo not drawn)	70
O=C(CSCc1ccc(F)cc1)N1CCN(c2ccccc2)CC1	-66*
COc1cc(/C=N/NC(=O)COc2ccc(C)cc2)ccc1OC(=O)c1cccs1	-65*
Cc1ccc(-c2nn(-c3ccccc3)cc2CO)o1	-82*
CCN1CCN(c2nc(Nc3cccc(OC)c3)nc(N)c2[N+](=O)[O-])CC1	-86*
CCCCCCC(=O)Nc1ccc(Cl)cn1	-88*
CCN(CCn1cccn1)C(=O)c1cc(COc2cc(C)ccc2C)on1	-79*
CN(C)/C=C(\C#N)C(=O)Nc1ccc(F)cc1	-96*
COc1nc(-c2ccccc2)ccc1-c1noc(-c2ccccc2F)n1	-109*
O=C(NNC(=S)Nc1ccc(Cl)c(Cl)c1)c1ccccn1	68
O=C1CC(c2ccc3c(c2)OCO3)Sc2nc3ccccc3n21 (stereo not drawn)	-160*
O=C(c1ccc(F)cc1)N1CCC(c2ccccc2)C1 (stereo not drawn)	-84*
COc1nc(NCCO)nc(Nc2ccccc2F)n1	-97*
C/C(=N\NC(=O)c1ccccc1)c1ccc(NC(=O)c2cccs2)cc1	-108*
SMILES	aSyn 5UTR act
C=C(C)CNC(=S)N/N=C(\C)c1ccc(Cl)s1	-70*
CC(/C=N/NC(=O)CSc1ccccn1)=C\c1ccc(C(C)C)cc1	-254*
Cc1ccc(C)c(C(=O)Nc2nc3ccccc3[nH]2)c1	-69*
CC(C)(C)c1ccc(-c2nc(N)nc(N)n2)cc1	-89*
Oc1ccc(-c2nnc(-c3ccc(O)cc3)nn2)cc1	-109*
CCCCNC(=S)Nc1ccc(-c2nc3ccc(C)cc3s2)cc1	-159*
CC(C)(C)c1cc(C(=O)NCCN2CCCC2)cc(C(C)(C)C)c1	-82*
Nc1nc(N2CCN(C(=O)c3ccco3)CC2)nc2ccccc12	-102*
Cc1ccc(OCC(=O)Nc2ccc(-c3nc4ncccc4o3)cc2)c(C)c1	-102*
COc1ccc(/C(N)=N/OC(=O)C2CCCCC2)cc1	-131*
CCOc1ccc2cc(C#N)c(SCC(=O)N3CCOCC3)nc2c1	-94*
COc1ccc(/C=C/C(=O)N(C)C2CCCCC2)cc1Br	-92*
O=C(C1CCCN1S(=O)(=O)c1cccc2nsnc12)N1CCN(c2ccccc2)CC1 (stereo not drawn)	-63*
CCc1sc(C(=O)Nc2ccc3c(c2)OCCO3)cc1Br	-193*
O=C(COc1ccc(F)cc1)N1CCC(c2ccccc2)C1 (stereo not drawn)	-134*
Cc1ccc(C)c(Nc2c([N+](=O)[O-])cc(C(=O)N3CC(=O)Nc4ccccc43)cc2[N+](=O)[O-])c1	78
NC(=O)COc1c(-c2ccc(Br)o2)oc2ccccc2c1=O	-62*
CS(=O)(=O)c1ccc2nc(NC(=O)c3cccc([N+](=O)[O-])c3)sc2c1	-136*
O=C(c1cnn(-c2ccccc2)c1)c1ccccc1O	-106*
Cc1csc(NC(=O)CSc2nnnn2C)n1	-68*
O=C(/C(=C/c1ccc(Cl)cc1)c1nc2ccccc2[nH]1)c1ccccc1	-217*
O=C(Nc1ccc(OC(F)F)c(Cl)c1)c1cccc(OC(F)F)c1	-83*
COc1ccc(-n2nc(C(=O)NCC(=O)N3CCN(c4ccccc4F)CC3)c3ccccc3c2=O)cc1	-120*
Cc1cc(CNC(=O)c2cccc(OC3CCN(S(=O)(=O)N(C)C)CC3)c2)on1	-139*
COc1ccc(/C=C2\CN(Cc3ccccc3)C/C(=C\c3ccc(OC)c(O)c3)C2=O)cc1O	107
SMILES	aSyn 5UTR act
COc1cccc(-c2nnc(NC(=O)C(C)C)o2)c1	-67*
CSc1ncccc1C(=O)OCc1ccccc1	-66*
CN1CCN(c2ccc(NC(=S)NC(=O)/C=C/c3ccco3)cc2)CC1	-147*
O=C(CCl)Nc1ccc2c(c1)OCO2	-90*
CCc1nonc1NC(=O)c1oc2ccccc2c1C	-75*
O=C(Nc1ccc2c(c1)OCO2)c1ccc(COc2ccc3c(c2)CCC3)o1	-76*
c1ccc(-c2cc(N3CCCCC3)ncn2)cc1	-135*
C/C(=N\NC(=S)Nc1cccc(C)c1)c1ccco1	-189*
COc1c2c(cc3oc(=O)c4c5ccc(O)cc5oc4c13)OC(C)(C)CC2	-199*
Cc1ccccc1C(=O)N/N=C/c1ccc([N+](=O)[O-])s1	93
COc1ccc(NC(=S)Nc2ncccc2C)cc1OC	-107*
COc1cccc(/C=C/C(=O)OCC(=O)N2c3ccccc3NC(=O)C2(C)C)c1	-70*
O=C(O)COc1ccc(-c2nccc(-c3ccccn3)n2)cc1	72
CCN(CC(=O)Nc1ccccc1C(F)(F)F)C(=O)c1oc2ccc(OC)cc2c1C	-65*
CC(=O)Nc1ccc(N/C=C/C(=O)c2ccccc2)cc1	-255*
O=C(CCN1C(=O)/C(=C/C=C/c2ccccc2)SC1=S)Nc1nc2ccccc2s1	-62*
COc1cc(CN2CCC(C(=O)NCC(C)(C)CN(C)C)CC2)ccc1OCc1ccccc1	-67*
CO/N=C/c1ccc(Oc2ccc(C)cc2)c([N+](=O)[O-])c1	-90*
Cn1cc(Cl)c(/C(N)=N/OC(=O)c2ccccc2C(F)(F)F)n1	-98*
Cc1cc(O)c(C(=O)/C=C/c2ccccc2Br)c(=O)o1	-171*
COCCN(C(=O)c1ccccc1F)c1nc(-c2ccc(OC)cc2)cs1	-73*
COCCCNC(=O)c1ccc2nc(Cc3ccc(OC)cc3)oc2c1	-95*
Cc1ccccc1S(=O)(=O)Oc1ccc2ccc(O)cc2c1	-131*
COc1ccc(C(=O)/C=C/c2ccc(F)cc2)c(OC(=O)c2ccc([N+](=O)[O-])cc2)c1	-122*
Cc1ccc(-c2cc3nc(C)cc(C)n3n2)cc1	-109*
SMILES	aSyn 5UTR act
COc1ccc(NC(=O)c2ccccn2)cc1	75
O=C(NCCS(=O)(=O)N1CCN(c2ccc(F)cc2)CC1)c1ccc(Br)o1	127
COc1cc(/C=N/Nc2ccc(C(F)(F)F)cn2)ccc1O	-147*
CCNc1ccc(Br)cc(C(=O)/C=C/c2c(Cl)cccc2Cl)c1=O	-133*
COc1ccc(-n2c(SC(C)C(=O)Nc3ncc(Cl)cc3Cl)nc3ccccc32)cc1 (stereo not drawn)	77
Cc1ccc(NCCC(=O)c2ccccc2)cc1Cl	-134*
Cc1cccc(C(=O)N2CCCC(c3nc(-c4ccc(C)o4)no3)C2)c1 (stereo not drawn)	-145*
Cn1nc(-c2ccccc2)cc1NC(=O)C1CCCCC1	-70*
CC(C)c1ccc(/C=C/C2=NNC(=O)CC2)cc1	87
O=C(Nc1ccc(Cl)c(Cl)c1)Nc1ccccn1	-178*
O=[N+]([O-])c1cccc(/C=N/Nc2cc(N3CCOCC3)ncn2)c1	-90*
O=C(Nc1ccccc1F)c1cc2nc(C(F)F)cc(C(F)F)n2n1	-71*
O=C(Nc1sc(-c2ccccc2)cc1C(=O)O)c1ccccc1	-100*
c1ccc(CCn2cnc3ccccc32)cc1	-91*
CCOc1ccc(C2=Nc3ccccc3C(c3ccc(N4CCOCC4)cc3)=NN2)cc1	-95*
COc1ccccc1NC(=O)c1ccc2c(c1)OCO2	-125*
CCOc1cc(/C=C/c2nc3ccccc3c(=O)[nH]2)ccc1O	-133*
